Measured values as given in PubChem BioAssay (NCATS).
Records with an inconclusive call do not appear. The source made the active and inactive calls. Calls come from the whole dose curve; as a rule, active = well fitted inhibition curve with a large enough effect; inconclusive = small, poorly fitted or top-dose-only effect; inactive = flat fitted curve, though single readings scatter.

These molecules were tested against Calcium and integrin-binding protein 1 (Homo sapiens) (UniProt Q99828) (assay: Primary qHTS for Identification of Calcium Integrin Binding Protein 1 (CIB1) Competitor (AID 1508620;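 for activity change, negative = inhibition: GST tagged CIB1 binding a fluorescein labelled alphaIIb integrin peptide tracer; top concentration of the series differs between compounds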)). Settings: CIB1-GST / FITC-alphaIIb peptide fluorescence polarization; series mostly up to 57.7 µM; activity change, negative = inhibition: at the top concentration.
Method in brief: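 Fluorescence polarization competition: CIB1-GST (1 uM final) preincubated with compound 15 min at room temperature, then FITC-labeled alphaIIb peptide (100 nM final) added for another 15 min. Polarization read at Ex 480/Em 540.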
% is set by controls: 0 for no effect and ±100 for the full control effect; potency is the fitted concentration of half-maximal effect.

Calcium and integrin-binding protein 1 (Homo sapiens), sequence (Q99828 whole entry, looked up): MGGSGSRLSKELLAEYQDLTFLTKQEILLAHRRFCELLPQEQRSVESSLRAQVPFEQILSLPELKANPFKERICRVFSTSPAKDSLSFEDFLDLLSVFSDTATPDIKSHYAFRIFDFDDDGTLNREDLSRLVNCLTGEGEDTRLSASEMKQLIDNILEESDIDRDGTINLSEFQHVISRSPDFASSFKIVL

| Structure (SMILES) | activity change, negative = inhibition | Potency |
| --- | --- | --- |
| COc1ccc(-c2oc3c(CC=C(C)C)c(O)cc(O)c3c(=O)c2O)cc1 | 5.5% (inactive) | – |
| CN(C)CC[C@H](CSc1ccccc1)Nc1ccc(S(=O)(=O)NC(=O)c2ccc(N3CCN(Cc4ccccc4-c4ccc(Cl)cc4)CC3)cc2)cc1[N+](=O)[O-] | -2.4% (inactive) | – |
| COc1ccc(CCC(=O)Nc2nc3ccc(Cl)cc3s2)cc1OC | – | inactive |
| CN[C@@H]1CN(c2ccc3c(=O)c(C(=O)O)cn(-c4nccs4)c3n2)C[C@@H]1OC | -2.96% [at 30.2 µM] (inactive) | – |
| COc1cc(F)c(C(C)C)cc1-c1ccc(C(F)(F)F)cc1CN1C(=O)O[C@H](c2cc(C(F)(F)F)cc(C(F)(F)F)c2)[C@@H]1C | -8.08% (inactive) | – |
| Fc1ccc(C(c2ccc(F)cc2)N2CCN(CC=Cc3ccccc3)CC2)cc1 | – | 19.2 µM (active) |
| N[C@@H](CC(=O)N1CCn2c(nnc2C(F)(F)F)C1)Cc1cc(F)c(F)cc1F | 3.09% (inactive) | – |
| O=c1cc(-c2ccc(O)c(O)c2)oc2cc(O)cc(O)c12 | 3.47% (inactive) | – |
| COc1cc(N2CCN(C)CC2)ccc1Nc1nc(N)c(C(=O)c2c(Cl)cccc2Cl)s1 | -10.2% (inactive) | – |
| CC(C)CNc1ccnc(NCc2csc(-c3ccccc3)n2)n1 | – | inactive |
| O=C1CN2Cc3c(ccc(Cl)c3Cl)N=C2N1 | 3.99% (inactive) | – |
| CCCCCCCCCCCCCCCC(=O)O[C@H]1[C@@H](O)[C@@H](O)[C@@H]([C@H](NC(=O)[C@@H]2C[C@@H](CCC)CN2C)[C@H](C)Cl)O[C@@H]1SC | 0.283% (inactive) | – |
| c1ccc(CNc2nc(N3CCOc4ccccc43)nc3c2CCCC3)cc1 | – | inactive |
| CN1CCN(c2ncc(-c3cc(Cl)cc(Cl)c3Cl)c(N)n2)CC1 | -12.6% (inactive) | – |
